Measurements taken from PubChem BioAssay.
Activity calls are given as the source filed them. Unless noted, the rule behind the calls is not given here.

Key:
[1] = liver-stage malaria parasite load reduction – cell-based, known kinase inhibitor set, luminescence, hepatoma host viability (AID 624392); conditions: Plasmodium liver stage in hepatoma cells, luciferase luminescence, concentration not given here; liver cell % of control: measured here: host liver cell viability; parasite % of control: stronger effect = lower value;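 note: infected cells incubated roughly two days before readout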
[2] = altered dexamethasone sensitivity, NF-kB reporter, cell-based, luciferase, IL-1B stimulus (AID 624486); conditions: IL-1B + dexamethasone, luminescence; percent of negative control (+Dex): actives lie on both sides, concentration not given here; z-score: measured here: IL-1B alone, no Dex;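 for percent of negative control (+Dex): 100% = mean signal of vehicle control wells on the plate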
[3] = C. elegans survival during P. aeruginosa infection – whole organism (AID 651566);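 note: tested at 14 µM; sign flipped so higher z means a lower ratio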; conditions: C. elegans killed by P. aeruginosa, survival ratio
[4] = pro-inflammatory signaling induction in mouse macrophages – cell-based, murine, luminescence (AID 652131); conditions: murine macrophage pro-inflammatory reporter, stronger effect = higher value
[5] = biological target: Cellular tumor antigen p53 (Homo sapiens) (UniProt P04637); test: GFP-p53 level modulators in HPV16+ cells – imaging, known kinase inhibitor set, EGFP/DsRed ratio (AID 1053116); conditions: GFP-p53 stability, stronger effect = higher value; EGFP object count: measured here: GFP-p53 positive objects count;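 note: cells exposed to compounds for 24 h at 37 °C before reading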
Cellular tumor antigen p53 (Homo sapiens), sequence (P04637 whole entry, looked up): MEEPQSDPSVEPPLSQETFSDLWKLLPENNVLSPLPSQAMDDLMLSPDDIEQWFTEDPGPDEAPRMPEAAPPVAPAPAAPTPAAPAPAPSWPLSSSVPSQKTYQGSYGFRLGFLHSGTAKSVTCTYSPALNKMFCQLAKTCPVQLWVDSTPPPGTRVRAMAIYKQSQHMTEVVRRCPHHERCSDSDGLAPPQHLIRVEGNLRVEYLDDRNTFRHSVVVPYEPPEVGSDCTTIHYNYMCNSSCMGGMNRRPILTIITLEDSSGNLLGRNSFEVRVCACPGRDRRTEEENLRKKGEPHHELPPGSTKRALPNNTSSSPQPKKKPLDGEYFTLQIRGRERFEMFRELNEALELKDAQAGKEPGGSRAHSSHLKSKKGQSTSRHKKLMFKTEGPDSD

[6] = inducers of IRF3 signaling, differentiated THP-1 – cell-based, PMA-stimulated THP-1, luminescence (AID 1053176); conditions: PMA-differentiated THP-1, IRF3 reporter luminescence; stronger effect = higher value
[7] = MELAS cybrid and Rieske KO viability enhancers – cell-based, MELAS cybrids, Rieske KO mouse fibroblasts, CellTiter-Glo, primary screen (AID 1508586;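 active = mean z-score across replicates of 1.96 or higher in either the MELAS or the Rieske mutant cell line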;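 note: z relative to plate mean and SD of compound and empty wells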); conditions: low glucose
[8] = MELAS cybrid survival, CellTiter-Glo 48 h, stronger effect = higher value
[9] = Rieske KO mouse fibroblast survival, CellTiter-Glo 72 h

SMILES | liver cell % of control [1] [%] | parasite % of control [1] | percent of negative control (+Dex) [2] | z-score [2] | z-score [3] | z-score [4] | EGFP object count [5] | EGFP/DsRed ratio [5] | fraction signal [6] | z-score [7, 8] | z-score [7, 9]
O=C(Nc1n[nH]c2cc(-c3cc(F)ccc3F)ccc12)C1CC1 | 90.7 | 72.2% (inactive) | 81% (inactive) | -0.38 | -0.655 (inactive) | 0.317 (inactive) | 4 | 0.173 (inactive) | -0.0055 (inactive) | -0.186 (inactive) | -0.425
CN(C)CCCn1c(-c2nonc2N)nc2cnccc21 | 105 | 124% (inactive) | 91% (inactive) | 0.395 | 0.105 (inactive) | -0.067 (inactive) | 3.5 | 0.0389 (inactive) | -0.0015 (inactive) | -0.855 (inactive) | -0.298
CCC(=O)Nc1ccc(C)c(-c2ccc(C(=O)NCC3CC3)cc2)c1 | 51.4 | 136% (inactive) | 103% (inactive) | 1.16 | 0.67 (inactive) | 1.18 (inactive) | 3 | 0.0318 (inactive) | 0.001 (inactive) | -0.0107 (inactive) | -0.287
COC(=O)c1ccc2c(c1)/C(=C\c1cc(Br)c(O)c(Br)c1)C(=O)N2 | 150 | 12.2% (active) | 110% (inactive) | 0.355 | -0.645 (inactive) | -0.838 (inactive) | 1 | 0.00779 (inactive) | -0.012 (inactive) | -0.186 (inactive) | -0.227
Fc1cccc(COc2ccc(Nc3ncncc3C#Cc3ccccc3)cc2Cl)c1 | 87.3 | 98% (inactive) | 85.5% (inactive) | -0.815 | 1.36 (inactive) | -0.904 (inactive) | 4 | 0.0412 (inactive) | -0.002 (inactive) | -0.0898 (inactive) | -0.226
COc1cc2ncnc(Nc3ccc(C)c(O)c3)c2cc1OC | 56.5 | 110% (inactive) | 65.5% (inactive) | -2.25 | 0.58 (inactive) | 2.59 (inactive) | 6 | 0.129 (inactive) | 0.0075 (inactive) | 1.32 (inactive) | -0.31
CNC(=O)c1cncc(/C=C/c2ccccc2Cl)c1 | 165 | 16.8% (inactive) | 109% (inactive) | 0.82 | -0.36 (inactive) | 1.43 (inactive) | 6.5 | 0.185 (inactive) | 0.0005 (inactive) | 1.56 (inactive) | -0.00226
CCn1c(-c2nonc2N)nc2ccncc21 | 99.1 | 98.3% (inactive) | 93.5% (inactive) | -0.26 | -0.61 (inactive) | -0.193 (inactive) | 4 | 0.405 (inactive) | -0.004 (inactive) | -0.197 (inactive) | -0.472
COc1ccc2ncn(-c3cc(O[C@H](C)c4ccccc4C(F)(F)F)c(C(N)=O)s3)c2c1 | 75.6 | 88.3% (inactive) | 75% (inactive) | -2.76 | 0.355 (inactive) | -1.54 (inactive) | 7.5 | 0.176 (inactive) | 0.0035 (inactive) | -0.00963 (inactive) | 0.29
Cc1ccc(-c2cc3c(NC(=O)C4CC4)ncnc3o2)cc1 | 108 | 92.7% (inactive) | 83.5% (inactive) | -0.295 | -0.475 (inactive) | -0.06 (inactive) | 4.5 | 0.0878 (inactive) | -0.004 (inactive) | -0.119 (inactive) | 0.346
NS(=O)(=O)c1cccc(N=Cc2c(O)[nH]c3ccccc23)c1 | 80.7 | 106% (inactive) | 89.5% (inactive) | 0.485 | -1.3 (inactive) | 1.25 (inactive) | 7 | 0.162 (inactive) | -0.0005 (inactive) | 1.07 (inactive) | -0.155
Cc1nnc(-c2cccc(-c3ccc(C(=O)NCC4CC4)cc3)c2)o1 | 102 | 99.2% (inactive) | 89.5% (inactive) | -0.24 | 0.175 (inactive) | -0.114 (inactive) | 4 | 0.0445 (inactive) | -0.01 (inactive) | 0.518 (inactive) | 0.121
COc1ccc2cc(-c3c(-c4ccncc4)nc(-c4ccc(S(C)=O)cc4C)n3C)ccc2c1 (centres undefined) | 94.7 | 66.8% (inactive) | 94% (inactive) | 0.56 | 0.7 (inactive) | 0.465 (inactive) | 2.5 | 0.206 (inactive) | -0.007 (inactive) | 0.0666 (inactive) | -0.0858
CS(=O)(=O)CCNCc1nc(-c2ccc3ncnc(Nc4ccc(F)c(Cl)c4)c3c2)cs1 | 103 | 148% (inactive) | 70.5% (inactive) | -1.57 | 0.63 (inactive) | 2.24 (inactive) | 6.5 | 0.211 (inactive) | 0.002 (inactive) | 0.0696 (inactive) | -0.331
